Reference: PubChem BioAssay (NCATS)
“And” between values parts separate entries of the source, which are not always exact repeats. Equal entries are not always repeated. Records with an inconclusive call do not appear. Entries that show only a call come without a potency. The source made the active and inactive calls. Calls follow the shape of the full dose curve.

Tests used:
[1] = Cytotoxicity counterscreen for inhibitors of SARS-CoV-2 cell entry (AID 1645845); also: nearly all actives have a fitted effect of over 50% in size
Summary of the method: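 HEK293-ACE2 cells (Expi293F stably expressing human ACE2) seeded overnight, then compound for 1 h plus 48 h at 37C. Viability as ATP content by luminescence; normalized to wells with cells and media-only wells.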

[2] = Primary qHTS to identify inhibitors of SARS-CoV-2 cell entry (AID 1645846); conditions: activity change, negative = inhibition: at 57.1 µM (top of the series) unless noted; also: nearly all actives have a fitted effect of over 45% in size
Summary of the method: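 HEK293-ACE2 (Expi293F, stable hACE2), 1500 cells/well, o/n 37C; cpd 23 nL pin, 1 h; MLV-PP w/ SARS-CoV-2-S (Wuhan-Hu-1, Δ19 C-term); 48 h 37C; Bright-Glo luminescence; normalized vs S-PP and bald PP.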

Compound: CO/N=C(/C(=O)N[C@@H]1C(=O)N2C(C(=O)O)=C(Cn3nnc(C)n3)CS[C@H]12)c1csc(N)n1
- Potency [1]: inactive
- Potency [2]: inactive

Compound: Cc1ncc(COP(=O)(O)O)c(C=O)c1O
- Potency [1]: inactive
- activity change, negative = inhibition [2]: -19%

Compound: CCN1C(=O)c2ccccc2C1Nc1ccc(OCCN2CCCCC2)cc1 (configuration not stated)
- Potency [1]: inactive
- activity change, negative = inhibition [2]: 0.117%

Compound: c1ccc(CNCCNCc2ccccc2)cc1
- Potency [1]: inactive
- activity change, negative = inhibition [2]: -30.1%

Compound: c1ccc2[nH]c(-c3cscn3)nc2c1
- Potency [1]: inactive
- Potency [2]: inactive

Compound: O=C(O)CCc1nc(-c2ccccc2)c(-c2ccccc2)o1
- Potency [1]: inactive
- activity change, negative = inhibition [2]: 2.68%

Compound: CCOC(=O)OC(C)OC(=O)[C@@H]1N2C(=O)[C@@H](NC(=O)[C@H](N)c3ccccc3)[C@H]2SC1(C)C (some centres not stated)
- Potency [1]: inactive
- activity change, negative = inhibition [2]: -12.7%

Compound: CCCCCC1Nc2cc(C(F)(F)F)c(S(N)(=O)=O)cc2S(=O)(=O)N1 (configuration not stated)
- Potency [1]: inactive
- Potency [2]: inactive

Compound: CC(=C(CCOC(=O)C(C)C)SSC(CCOC(=O)C(C)C)=C(C)N(C=O)Cc1cnc(C)nc1N)N(C=O)Cc1cnc(C)nc1N
- Potency [1]: inactive
- Potency [2]: inactive

Compound: CN(CCCN1c2ccccc2CCc2ccccc21)CC(=O)c1ccc(Cl)cc1
- Potency [1]: inactive
- activity change, negative = inhibition [2]: -5.87%

Compound: COC(=O)C1=C(C)NC(COC(N)=O)=C(C(=O)OC(C)C)C1c1cccc(Cl)c1Cl (configuration not stated)
- Potency [1]: inactive
- activity change, negative = inhibition [2]: -3.4%

Compound: CC(=O)/C=C/C=C1/C2CCC(C2)C1(C)C (configuration not stated)
- Potency [1]: inactive
- activity change, negative = inhibition [2]: -3.44%

Compound: Cc1cccc(N(C)C(=S)Oc2ccc3ccccc3c2)c1
- Potency [1]: inactive
- activity change, negative = inhibition [2]: -10.5% and -29.1%

Compound: C[N+](C)(C)CCCCCCCCCC[N+](C)(C)C
- Potency [1]: inactive
- activity change, negative = inhibition [2]: -5.17%

Compound: Cc1nc(C2CCCCC2)c(-c2ccc(S(N)(=O)=O)c(F)c2)o1
- Potency [1]: inactive
- Potency [2]: inactive

Compound: C[N+]1(CC2COC(c3ccccc3)(C3CCCCC3)O2)CCCCC1 (configuration not stated)
- Potency [1]: inactive
- activity change, negative = inhibition [2]: -2.6%

Compound: COC(=O)C1=C(C)NC(C)=C(C(=O)OC)C1c1ccccc1[N+](=O)[O-]
- Potency [1]: inactive
- activity change, negative = inhibition [2]: -30.6%

Compound: C=CC[N+]1([C@H]2C[C@H]3[C@@H]4CC[C@H]5C[C@H](OC(C)=O)[C@@H](N6CCCCC6)C[C@]5(C)[C@H]4CC[C@]3(C)[C@H]2OC(=O)CC)CCCCC1
- Potency [1]: inactive
- Potency [2]: inactive

Compound: O=C1C(c2[nH]c3ccccc3c2O)=Nc2ccccc21
- Potency [1]: inactive
- activity change, negative = inhibition [2]: -0.955%

Compound: CC(=O)CCC(=O)O
- Potency [1]: inactive
- Potency [2]: inactive

Compound: CC(O)COc1ccccc1 (configuration not stated)
- Potency [1]: inactive
- Potency [2]: inactive

Compound: Cc1cccc(C)c1NC(=O)C(C)N (configuration not stated)
- Potency [1]: inactive
- activity change, negative = inhibition [2]: 4.4%

Compound: C[C@]12CCC(=O)C=C1[C@@H]1C[C@@H]1[C@H]1[C@@H]3[C@@H]4C[C@@H]4[C@@]4(CCC(=O)O4)[C@@]3(C)CC[C@@H]12
- Potency [1]: inactive
- activity change, negative = inhibition [2]: 0.82% and 2.72%

Compound: NCC1CCC(C(=O)Oc2ccc(CCC(=O)O)cc2)CC1 (configuration not stated)
- Potency [1]: inactive
- Potency [2]: inactive

Compound: Cc1ccc(N(CC2=NCCN2)c2cccc(O)c2)cc1
- Potency [1]: inactive
- activity change, negative = inhibition [2]: -6.91% and 2.72%

Compound: CCNC(=O)NCCCOc1cccc(CN2CCCCC2)c1
- Potency [1]: inactive
- Potency [2]: inactive

Compound: N[C@H](Cc1c[nH]c2ccccc12)C(=O)O
- Potency [1]: inactive
- Potency [2]: inactive

Compound: FC(F)(F)C(Cl)Br (configuration not stated)
- Potency [1]: inactive
- activity change, negative = inhibition [2]: -18.5%

Compound: C[C@@H](C1=C(CCN(C)C)Cc2ccccc21)c1ccccn1
- Potency [1]: inactive
- activity change, negative = inhibition [2]: -25.9%

Compound: CCOc1cc(N)c(Cl)cc1C(=O)NCC1CN(Cc2ccc(F)cc2)CCO1 (configuration not stated)
- Potency [1]: inactive
- Potency [2]: inactive

Compound: NC(N)=NCCC[C@H](N)C(=O)O
- outcome [1]: inactive [at 5.25 µM]
- outcome [2]: inactive [at 5.25 µM]

Compound: CCOC(=O)c1c(N)sc2c1CCN(Cc1ccccc1)C2
- Potency [1]: inactive
- Potency [2]: inactive

Compound: O=C1O[C@H]([C@@H](O)CO)C(O)=C1O
- Potency [1]: inactive
- Potency [2]: inactive

Compound: CC(C)N=C(N)/N=C(\N)Nc1ccc(Cl)cc1
- Potency [1]: inactive
- Potency [2]: inactive

Compound: CC(O)Cn1cnc2c1c(=O)n(C)c(=O)n2C (configuration not stated)
- Potency [1]: inactive
- activity change, negative = inhibition [2]: 0.504%

Compound: CC1(C)[C@H](C(=O)O)N2C(=O)C[C@H]2S1(=O)=O
- Potency [1]: inactive
- Potency [2]: inactive

Compound: N[C@@H](CSCCCO)C(=O)O
- Potency [1]: inactive
- Potency [2]: inactive

Compound: CC[N+](CC)(CC(=O)Nc1c(C)cccc1C)Cc1ccccc1
- Potency [1]: inactive
- Potency [2]: inactive

Compound: CCCC(=O)OC[C@@H](OC(=O)CCC)[C@@H](OC(=O)CCC)[C@H](Cn1c2nc(=O)[nH]c(=O)c-2nc2cc(C)c(C)cc21)OC(=O)CCC
- Potency [1]: inactive
- activity change, negative = inhibition [2]: -16.8%

Compound: CSc1ccc(C(=O)c2[nH]c(=O)[nH]c2C)cc1
- Potency [1]: inactive
- Potency [2]: inactive

Compound: O=C(O)CCNC(=O)c1ccccc1
- Potency [1]: inactive
- Potency [2]: inactive

Compound: Nc1ccc(N=Nc2ccccc2)c(N)n1
- Potency [1]: inactive
- Potency [2]: inactive

Compound: CCCCCOc1ccc(C2SC(=O)NC2=O)cc1OCC (configuration not stated)
- Potency [1]: inactive
- activity change, negative = inhibition [2]: -11.6%

Compound: C=C1C[C@H]2[C@@H]3C=C(C)C4=CC(=O)CC[C@]4(C)[C@H]3CC[C@]2(C)[C@@]1(OC(C)=O)C(C)=O
- Potency [1]: inactive
- activity change, negative = inhibition [2]: 2.39%

Compound: CCC(=O)Oc1ccc2c(c1)CC[C@@H]1[C@@H]2CC[C@@]2(C)[C@H]1C[C@@H](OC(=O)CC)[C@@H]2OC(=O)CC
- Potency [1]: inactive
- Potency [2]: inactive

Compound: CC(=O)OCC(=O)[C@@]1(O)CCC2C3CCC4=CC(=O)CC[C@]4(C)C3[C@@H](O)C[C@@]21C (some centres not stated)
- Potency [1]: inactive
- Potency [2]: inactive
